From PubChem BioAssay (EPA / NIEHS)
Several values for one entry are separate records, joined by “and”; a condition that tells them apart may be missing. Equal values may be shown once. Results filed as inconclusive are left out. Where a structure was tested more than once in an assay, its records may differ in their call. Activity calls are given as the source filed them. Rule for the calls, unless noted: active = hit-call score of the fitted dose curve at least 0.9, where 1 is the maximum; inactive = score below 0.9.

What was measured:
[1] = CCTE_Harrill_HTTr_Apoptosis_MCF7: CCTE's 6-hour Apoptosis Assessment for the High-Throughput Transcriptomics (HTTr) Platform, in MCF-7 cells cultured in DMEM + 10% fetal bovine serum, Harrill Lab (AID 2284011)
Procedure, shortened: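 Apoptosis in MCF-7 cells grown in DMEM with 10% fetal bovine serum was scored after a six hour exposure by high content imaging of caspase-3/7 activation (CellEvent Caspase 3/7 Green), with DMSO serving as negative control and baseline.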

[2] = CCTE_Shafer_MEA_acute_burst_number: CCTE's Neural Acute Assay for Single-Electrode Bursts, Shafer Lab (AID 2284013)
Procedure, shortened: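 Spontaneous network activity of primary rat cortical neurons was recorded extracellularly on microelectrode arrays at 37 C, with 40-min periods before and during exposure to 0.03-40 uM compound on DIV 13 or 15.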

[3] = CCTE_Shafer_MEA_acute_burst_duration_mean: CCTE's Neural Acute Assay for Mean Burst Duration, Shafer Lab (AID 2284014);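 note: hits are decreases in mean burst duration relative to DMSO controls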
Procedure, shortened: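 Read-out is the per-well percent change in mean burst duration (first to last spike within a single-electrode burst) between 40-min recordings before and after compound. Cultures were primary rat cortical neurons on MEAs, dosed at 0.03-40 uM on DIV 13 or 15.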

[4] = CCTE_Shafer_MEA_acute_interburst_interval_mean: CCTE's Neural Acute Assay for Mean Interburst Interval, Shafer Lab (AID 2284016);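 note: percent change of mean interburst interval versus each well's own pre-dose baseline; curves fitted for decrease in interburst interval relative to DMSO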
Procedure, shortened: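 Percent change in mean single-electrode interburst interval was calculated per well from 40 min recordings before and after compound (0.03-40 uM). Recordings were made at 37 C on rat cortical cultures at DIV 13 or 15, with spikes detected at 8x rms threshold.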

[5] = CCTE_Shafer_MEA_acute_burst_percentage_mean: CCTE's Neural Acute Assay for Percentage of Spikes in a Burst, Shafer Lab (AID 2284017);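 for AC50: curve fitted for loss of signal so potency reflects decreased burst percentage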
Procedure, shortened: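 Well-level mean burst percentage from a 40-min recording after compound (0.03-40 uM) expressed as percent change from a 40-min baseline at 37C. Cultures: primary rat cortical neurons on MEA, dosed on DIV 13 or 15; fitted downward relative to DMSO.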

[6] = CCTE_Shafer_MEA_acute_burst_percentage_std: CCTE's Neural Acute Assay for Standard Deviation of Burst Percentage, Shafer Lab (AID 2284018);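 note: fitted in the negative direction so actives lower burst percentage SD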
Procedure, shortened: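 Value is percent change from baseline in the across-electrode SD of spikes-in-bursts percentage, wells with >/= 10 active electrodes. Acute 40-min exposure to 0.03-40 uM on DIV 13 or 15 rat cortical cultures, recorded at 37 C after 40-min baseline.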

[7] = CCTE_Shafer_MEA_acute_per_network_burst_spike_number_mean: CCTE's Neural Acute Assay for Average Number of Spikes in a Network Burst, Shafer Lab (AID 2284019)
Procedure, shortened: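 Read-out is mean spike count per network burst, taken as percent change between a 40-min pre-exposure and a 40-min post-exposure recording per well. Rat primary cortical neurons on MEAs at 37 C, DIV 13 or 15; compounds at 0.03-40 uM.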

[8] = CCTE_Shafer_MEA_acute_per_network_burst_spike_number_std: CCTE's Neural Acute Assay for Standard Deviation of Number of Spikes in a Network Burst, Shafer Lab (AID 2284020);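 note: fitted for decrease in spike-number SD versus DMSO so actives lower it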
Procedure, shortened: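 Spontaneous network activity of primary rat cortical neurons is recorded extracellularly before and after a 40-min compound exposure (0.03-40 uM) at 37 C. The endpoint is the well's percent change in burst spike-number SD.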

[9] = CCTE_Shafer_MEA_acute_per_network_burst_electrodes_number_mean: CCTE's Neural Acute Assay for Mean Number of Electrodes in a Network Burst, Shafer Lab (AID 2284021);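 note: curves fitted for decreases only so hits reduce electrodes per burst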
Procedure, shortened: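 Percent change from baseline in average electrode count per network burst, rat cortical cultures on 48-well MEAs; 40-min recordings each side of exposure, DIV 13 or 15; threshold 8x rms noise; DMSO as negative control.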

[10] = CCTE_Shafer_MEA_acute_network_burst_percentage: CCTE's Neural Acute Assay for Percentage of Network Bursts, Shafer Lab (AID 2284022);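 note: curves fitted for loss so actives lower network burst percentage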
Procedure, shortened: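 On DIV 13 or 15, at least three wells of rat cortical neurons per compound are dosed at 0.03-40 uM. Spontaneous firing is detected at 8x rms noise for 40 min before and after dosing at 37 C. The percent change in network-burst spike share is reported.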

[11] = CCTE_Shafer_MEA_acute_cross_correlation_area: CCTE's Neural Acute Assay for Area of Cross Correlation, Shafer Lab (AID 2284024);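 note: area under pooled inter-electrode spike cross-correlation near zero lag as percent change from own baseline; curves fitted for loss of cross-correlation area so actives lower synchrony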
Procedure, shortened: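 Extracellular recordings from cultured rat cortical neurons measure network synchrony as cross-correlation area; each well's post-compound value (0.03-40 uM, 40 min) is compared with its own 40 min baseline to give percent change.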

[12] = CCTE_Shafer_MEA_acute_cross_correlation_HWHM: CCTE's Neural Acute Assay for Cross Correlation at Half Width at Half Maximum, Shafer Lab (AID 2284026);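 note: percent change per well from pre-dose baseline in spike cross-correlogram half width; hits are a decrease in cross-correlogram half width relative to DMSO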
Procedure, shortened: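 Percent change in cross-correlogram half width at half maximum, narrower meaning more synchrony, was derived per well from paired 40-min recordings before and during exposure to 0.03-40 uM compound in rat cortical cultures at 37 C.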

[13] = CCTE_Shafer_MEA_acute_synchrony_index: CCTE's Neural Acute Assay for Synchrony, Shafer Lab (AID 2284027);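 note: network synchrony index of spontaneous spiking in primary rat cortical neurons on MEAs; fitted for loss of signal so actives lower synchrony relative to DMSO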
Procedure, shortened: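 Primary rat cortical neurons on 48-well MEAs, dosed at 0.03–40 uM on DIV 13 or 15. Spikes are recorded for 40 min at 37C before and after exposure, and synchrony index (0–1) is expressed as percent change from baseline per well.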

[14] = CCTE_Harrill_HTTr_CellCount_MCF7: CCTE's Cell Proliferation Assessment for the High-Throughput Transcriptomics (HTTr) Platform, Harrill Lab (AID 2284012; active = hit-call score of the fitted dose curve at least 0.9, where 1 is the maximum;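 note: cells exposed to compound for six hours; intended direction is loss of nuclei count meaning fewer cells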)
Procedure, shortened: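 MCF7 cells exposed 6 hours to an eight-point dilution series; Hoechst-stained nuclei counted by high-content imaging. Bidirectional curve fitting against DMSO baseline.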

[15] = CCTE_Shafer_MEA_dev_firing_rate_mean: CCTE's Neural Network Formation Assay for Mean Firing Rate, Shafer Lab (AID 2284031);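 for AC50: curve fitted for loss of firing so AC50 reflects decreased mean firing rate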
Procedure, shortened: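 Primary rat cortical neurons on 48-well MEA plates, exposed from plating day 0 with dosing renewed on DIV 5 and 9. Mean well firing rate over active electrodes, recorded days 5, 7, 9, 12, summarised as trapezoidal AUC.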

[16] = CCTE_Shafer_MEA_dev_active_electrodes_number: CCTE's Neural Network Formation Assay for Number of Active Electrodes, Shafer Lab (AID 2284040; active = hit-call score of the fitted dose curve at least 0.9, where 1 is the maximum;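 for AC50: potency for loss of active electrodes versus DMSO so lower counts are hits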)
Procedure, shortened: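 Primary rat cortical neurons on 16-electrode MEA wells, exposed from day 0 through day 12 with compound renewed at DIV 5 and 9 feeds. Active electrodes (mean firing ≥5 spikes/min) counted at DIV 5, 7, 9, 12; trapezoidal AUC across days, loss-of-signal versus DMSO.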

[17] = CCTE_Deisenroth_AIME_384WELL_CTox_Active: Cytotoxicity Assessment (CTOX) in CCTE's 384-well Estrogen Receptor Transactivation Assay with AIME metabolic competence (metabolism positive), Deisenroth Lab (AID 2284037; active = hit-call score of the fitted dose curve at least 0.9, where 1 is the maximum;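 note: chemicals first conditioned 2 h by alginate-bound induced rat liver S9 before cells; activity means signal loss indicating cell death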)
Procedure, shortened: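 Cytotoxicity in VM7Luc4E2 breast cells, 24 hour, measured as protease-substrate fluorescence loss, after 2-hour metabolic conditioning with induced rat hepatic S9 in alginate microspheres. Concentrations 0.002 - 200 uM, 10 points, bidirectional fitting.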

[18] = biological target: Estrogen receptor (Homo sapiens) (UniProt P03372); assay: CCTE_Deisenroth_AIME_384WELL_LUC_Inactive: CCTE's 384-well Estrogen Receptor Transactivation Assay without AIME metabolic competence (ERTA luciferase; metabolism negative), Deisenroth Lab (AID 2284038; active = hit-call score of the fitted dose curve at least 0.9, where 1 is the maximum;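 note: VM7Luc4E2 breast cells given medium preincubated 2 h with S9-free microspheres; hits raise estrogen receptor luciferase signal so potencies reflect agonists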)
Sequence of Estrogen receptor (Homo sapiens) (P03372 whole entry, looked up): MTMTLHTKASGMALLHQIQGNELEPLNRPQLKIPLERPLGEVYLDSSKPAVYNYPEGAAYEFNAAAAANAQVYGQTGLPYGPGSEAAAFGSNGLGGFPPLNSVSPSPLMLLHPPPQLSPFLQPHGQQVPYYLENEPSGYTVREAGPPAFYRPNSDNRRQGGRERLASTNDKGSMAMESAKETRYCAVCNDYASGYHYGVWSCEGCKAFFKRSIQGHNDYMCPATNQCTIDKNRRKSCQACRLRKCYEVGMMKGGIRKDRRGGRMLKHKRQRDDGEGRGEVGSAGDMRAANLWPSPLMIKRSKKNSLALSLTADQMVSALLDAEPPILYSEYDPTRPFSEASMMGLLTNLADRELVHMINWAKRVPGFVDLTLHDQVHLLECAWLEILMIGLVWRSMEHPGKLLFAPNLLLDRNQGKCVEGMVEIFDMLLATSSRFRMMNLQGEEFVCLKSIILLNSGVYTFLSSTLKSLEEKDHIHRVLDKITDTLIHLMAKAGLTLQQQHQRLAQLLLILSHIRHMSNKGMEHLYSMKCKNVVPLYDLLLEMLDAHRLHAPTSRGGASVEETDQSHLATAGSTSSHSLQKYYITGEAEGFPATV
Procedure, shortened: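 Metabolism-negative mode: chemicals (10-point, 0.002–200 uM) held 2 h with alginate-water microspheres, then conditioned medium applied to VM7Luc4E2 cells for 24 h. Luciferase induction referenced to 17beta-estradiol.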

[19] = biological target: Estrogen receptor (Homo sapiens) (UniProt P03372); assay: CCTE_Deisenroth_AIME_384WELL_LUC_Shift: CCTE's 384-well Estrogen Receptor Transactivation Assay with AIME metabolic competence data shift (ERTA luciferase; difference in metabolism positive and negative), Deisenroth Lab (AID 2284041);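 note: shift is response with S9 minus without S9 so positive means metabolism raised ER signal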
Procedure, shortened: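 Test chemicals (0.002–200 uM, 10-point) were pre-incubated 2 h with alginate microspheres containing phenobarbital/beta-naphthoflavone-induced male Sprague Dawley rat liver S9 or water, then medium was transferred to VM7Luc4E2 cells for 24 h luciferase readout; shift = S9-positive minus S9-negative normalized response.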

Measured: AC50

CC(C)(OOC(C)(C)c1ccccc1)c1ccccc1
inactive: [1] | [2] | [3] | [4] | [5] | [6] | [7] | [8] | [9] | [10] | [11] | [12] | [13]

CC(C)(O)c1cnn2c(-c3ccc(F)c(-c4c(F)cccc4C#N)c3)cnc2n1
inactive: [1] | [14] | [3] | [4] | [6] | [7] | [11] | [15]
active: [2] 1.18 µM | [5] 20 µM | [8] 3.97 µM | [9] 20 µM | [10] 30.8 µM | [12] 3.97 µM | [13] 35.8 µM | [16] 5.55 µM

Oc1ccc2ccc3cccc4ccc1c2c34
active: [1] 48.2 µM | [17] 88.4 µM

O=Cc1ccco1
inactive: [3] | [4] | [5] | [6] | [7] | [8] | [9] | [10] | [11] | [12] | [13]

Cc1cc(N=Nc2ccccc2C)ccc1N
inactive: [1] | [2] | [3] | [4] | [7] | [8] | [9] | [10] | [11]
active: [5] 26.6 µM | [6] 28.9 µM | [12] 30.1 µM | [13] 28.7 µM | [17] 107 µM

CCOC(=O)[C@]1(c2ccccc2)Oc2ccccc2[C@@H]1N
inactive: [1] | [17]

ClCCOCCCl
inactive: [1] | [2] | [3] | [4] | [5] | [6] | [7] | [8] | [9] | [10] | [11] | [12] | [13] | [17]

CCNS(=O)(=O)C(F)(F)C(F)(F)C(F)(F)C(F)(F)C(F)(F)C(F)(F)C(F)(F)C(F)(F)F
active: [16] 7.41 µM and 2.98 µM
inactive: [1] | [15] | [17]

Nc1ccc(Oc2ccc(N)cc2)cc1
inactive: [1] | [14] | [17]

c1ccc(N=Nc2ccccc2)cc1
inactive: [1] | [14] | [2] | [3] | [7] | [8] | [9] | [11] | [12] | [13] | [17]
active: [4] 34.6 µM | [5] 26.8 µM | [6] 36.2 µM | [10] 5.14 µM

CN(C)[C@@H]1C(=O)C(C(N)=O)=C(O)[C@@]2(O)C(=O)C3=C(O)c4c(O)cccc4[C@@](C)(O)[C@H]3C[C@@H]12
inactive: [1] | [14] | [15] | [17] | [16]

Cc1ccc([N+](=O)[O-])cc1
inactive: [1] | [17] | [18] | [19]

COP(=S)(OC)SCN1C(=O)c2ccccc2C1=O
active: [15] 83.2 µM | [16] 61.1 µM and 51.5 µM
inactive: [1] | [14] | [15]

O=C(Nc1ccccc1)c1ccccc1I
active: [18] 23.7 µM | [19] 6.87 µM
inactive: [1]

CCOc1cccc(C2(N3CCN(c4ccccc4)CC3)CCC(C)CC2)c1 (stereo unspecified)
inactive: [1] | [14] | [17] | [18] | [19]

c1ccc(NNc2ccccc2)cc1
inactive: [1] | [14] | [2] | [3] | [4] | [6] | [7] | [8] | [9] | [10] | [11]
active: [12] 29.7 µM | [13] 29.6 µM

CCCCCOC(=O)c1ccccc1C(=O)OCCCCC
active: [2] 5.2 µM | [4] 1.49 µM | [5] 9.17 µM | [8] 4.73 µM | [10] 26.4 µM | [12] 2.82 µM | [13] 12.4 µM
inactive: [1] | [14] | [3] | [6] | [7] | [9] | [11] | [17] | [18] | [19]
